Hits are enriched below; roughly 10% of the tested compounds scored in any of these assays.
HP1b chromo inh: HTS for Inhibitors of HP1-beta Chromodomain Interactions with Methylated Histone Tails; Chromobox protein homolog 1 (Homo sapiens), P83916; AlphaScreen HP1-beta / biotin-H3K9me3 peptide binding; Potency, µM (top dose mostly 114 µM), for the others: top-dose activity change, negative = inhibition, usual class: inhibitors; hit rate 0.56% among 390,000; AID 540317, 2011; also: nearly all actives have a fitted effect of over 70% in size
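AlphaScreen: HP1-beta (50 nM) preformed 30 min with biotin-H3(1-18)K9me3 peptide (50 nM) in PBS pH 7.4, 0.01% Tween-20. Compound added for 30 min at RT, then streptavidin donor/nickel chelate acceptor beads (10 ug/mL) for 30 min.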
GLS inhibitor: qHTS for Inhibitors of Glutaminase (GLS); AID 624170, 2012; Glutaminase kidney isoform, mitochondrial (Homo sapiens), O94925; Potency, µM (doses to about 45.5 µM), inactives show at the top dose activity change, negative = inhibition, usual class: inhibitors; GLS enzymatic activity, qHTS titration; hit rate 0.21% among 410,000; also: % is scaled to controls: 0 for no effect and ±100 for the full control effect
Target sequence (O94925 whole entry, looked up, canonical isoform): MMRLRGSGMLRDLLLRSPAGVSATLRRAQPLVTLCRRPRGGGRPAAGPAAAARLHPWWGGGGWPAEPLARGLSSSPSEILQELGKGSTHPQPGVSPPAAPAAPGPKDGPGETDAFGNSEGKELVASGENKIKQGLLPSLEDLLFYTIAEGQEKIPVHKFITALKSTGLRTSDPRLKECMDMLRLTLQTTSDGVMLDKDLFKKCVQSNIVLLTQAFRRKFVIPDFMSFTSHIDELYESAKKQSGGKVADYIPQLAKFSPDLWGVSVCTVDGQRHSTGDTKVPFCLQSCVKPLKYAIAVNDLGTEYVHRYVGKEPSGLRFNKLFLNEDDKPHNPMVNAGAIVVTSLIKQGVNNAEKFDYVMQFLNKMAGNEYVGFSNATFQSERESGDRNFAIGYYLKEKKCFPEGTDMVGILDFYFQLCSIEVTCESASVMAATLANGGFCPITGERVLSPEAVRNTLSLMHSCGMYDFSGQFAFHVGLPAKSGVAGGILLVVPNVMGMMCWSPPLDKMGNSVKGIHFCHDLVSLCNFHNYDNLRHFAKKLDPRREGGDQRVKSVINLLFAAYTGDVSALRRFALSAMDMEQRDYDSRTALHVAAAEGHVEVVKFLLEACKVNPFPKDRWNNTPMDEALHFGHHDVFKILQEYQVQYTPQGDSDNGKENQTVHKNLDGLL
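Coupled fluorescence readout: glutamate oxidase/HRP/Amplex Red detect glutamate formed by hKGA from L-glutamine (1 mM solution added). Buffer 45 mM KH2PO4 pH 8.2, 0.02% Tween-20; reads at t0 and 30 min RT.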
JMJD2A Tudor: qHTS Assay for Inhibitors of JMJD2A-Tudor Domain. Lysine-specific demethylase 4A (Homo sapiens), O75164. AlphaScreen JMJD2A-Tudor / H3K4me3 peptide binding. Potency, µM (top dose mostly 114 µM), without a hit: top-dose activity change, negative = inhibition, actives largely listed as inhibitors. hit rate 4.4% among 390,000. AID 504339, 2011; also: % is scaled to controls: 0 for no effect and ±100 for the full control effect; nearly all actives have a fitted effect of over 50% in size
G9a inh: qHTS Assay for Inhibitors of Histone Lysine Methyltransferase G9a | Histone-lysine N-methyltransferase EHMT2 (Homo sapiens), Q96KQ7 | G9a H3K9 monomethylation, AlphaScreen, 2 h | Potency, µM (highest dose often 102 µM), for the others: top-dose activity, negative = inhibition, most hits filed as inhibitors | hit rate 8.8% among 350,000; also: % is scaled to controls: 0 for no effect and ±100 for the full control effect; nearly all actives have a fitted effect of over 75% in size
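Chemiluminescent proximity detection of H3K9 monomethylation, read after 10 min bead incubation in the dark. Reaction: 20 nM G9a, 500 nM biotin-H3K9 peptide, 20 uM SAM cofactor, 2 h, room temperature, following 15 min enzyme-compound preincubation.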
BAZ2B block: qHTS Assay for Inhibitors of BAZ2B | Potency, µM (top dose mostly 114 µM), for inactives: at the top dose activity change, negative = inhibition, hits mostly inhibitors | AlphaScreen BAZ2B-H3K14Ac peptide displacement | hit rate 4.4% among 360,000 | Bromodomain adjacent to zinc finger domain protein 2B (Homo sapiens), Q9UIF8; also: % is scaled to controls: 0 for no effect and ±100 for the full control effect; nearly all actives have a fitted effect of over 60% in size
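Inhibition is scored as reduced AlphaScreen emission. The BAZ2B/b-H3(5-23)K14Ac complex (50 nM each) in PBS pH 7.4, 0.01% Tween-20 meets compound (up to 110 uM) for 30 min at RT before bead addition.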
Active calls of the source: *; [ ] = dose if it differs, or a comment. Calls follow the shape of the dose curve; as a rule, active = well fitted curve in the direction sought with a large enough effect; inconclusive = small, poorly fitted or top-dose-only effect, or another doubt; inactive = no such curve, though single readings can be large; an effect the other way counts as inactive or inconclusive. Potency is read from the fitted curve at half-maximal effect.

Screening CCSS(=O)(=O)c1cccc2cccnc12 returned HP1b chromo inh inconclusive, GLS inhibitor 10µM*, JMJD2A Tudor 1.1µM*, G9a inh 0.45µM* and BAZ2B block 22µM*.
Screening C#CCOCCOCCOCCNc1nc(N2CCN(C(=O)[C@H](CO)n3cc([C@@H](N)C(C)C)nn3)CC2)nc(N2CCN(C(=O)[C@H](CO)n3cc([C@@H](N)C(C)C)nn3)CC2)n1 returned HP1b chromo inh 23%, GLS inhibitor 6% and JMJD2A Tudor 79µM*.
`S=C(NCc1ccco1)Nc1ccccc1` gave HP1b chromo inh 11%, GLS inhibitor -10%, JMJD2A Tudor -12%, G9a inh 8% and BAZ2B block -18%.
For CCC(CO)Oc1cc(NCc2ccccc2O)c2ncn(C(C)C)c2c1 (stereo unspecified) the results were HP1b chromo inh -17%, GLS inhibitor 33% and JMJD2A Tudor inconclusive.
`O=C(/C=C/c1ccco1)Nc1ccc(N2CCCC2)cc1` gave HP1b chromo inh -13%, GLS inhibitor -1%, JMJD2A Tudor -30%, G9a inh 0.89µM* and BAZ2B block -33%.
O=c1cc(CO)occ1O was read as GLS inhibitor 15%.
`C=CCNC(=O)c1onc(CSc2nc3ccccc3[nH]2)c1C(=O)NCC=C` gave HP1b chromo inh 13%, GLS inhibitor 5%, JMJD2A Tudor -26%, G9a inh 56µM* and BAZ2B block inconclusive.
For COc1ccc(Cl)cc1Nc1ccc2cc(S(=O)(=O)N3CCCCC3)ccc2n1 the results were HP1b chromo inh 68%, GLS inhibitor -7%, JMJD2A Tudor 46%, G9a inh 5µM* and BAZ2B block 9%.
Screening Cc1c(C(=O)N(Cc2ccncc2)CC2CCCO2)oc2c(F)cccc12 (stereo unspecified) returned HP1b chromo inh 28%, GLS inhibitor 10%, JMJD2A Tudor -21% and BAZ2B block -9%.
CC(C)CN(CC(C)C)c1nn[nH]n1 was read as HP1b chromo inh 14%, GLS inhibitor -7% and JMJD2A Tudor 5%.
Screening C(=C\c1ccccc1)/CN1CCN(C(c2ccccc2)c2ccccc2)CC1 returned HP1b chromo inh 17%, GLS inhibitor 7%, JMJD2A Tudor -22%, G9a inh -45% and BAZ2B block inconclusive.
`O=C(O)c1ccc(-c2ccc(/C=C3\NC(=O)N(Cc4ccc(Cl)cc4)C3=O)o2)cc1` gave HP1b chromo inh 11%, GLS inhibitor -10%, JMJD2A Tudor -27%, G9a inh 50µM* and BAZ2B block inconclusive.
For CCC(=O)N1CCCC(C(=O)Nc2nc3ccccc3[nH]2)CC1 (stereo unspecified) the results were GLS inhibitor 1%.
`COc1cc2c(cc1OC)C1(Nc3c-2c(C)nn3-c2ccccc2)C(=O)Nc2ccccc21` (stereo unspecified) gave HP1b chromo inh -26%, GLS inhibitor 11%, JMJD2A Tudor inconclusive, G9a inh 71µM* and BAZ2B block -12%.
`Cc1ccccc1CNC(=O)CCC(=O)N1CCOc2ccc(Cl)cc21` gave HP1b chromo inh 20%, GLS inhibitor 0%, JMJD2A Tudor -12%, G9a inh 14% and BAZ2B block -5%.
For O=c1[nH]cnc2c1N1CCC2CC1 the results were HP1b chromo inh 10%, GLS inhibitor 0%, JMJD2A Tudor 28µM*, G9a inh 45µM* and BAZ2B block inconclusive.
`COc1cc(/C(C)=N/NC(=O)c2nnn(-c3nonc3N)c2-c2cccs2)ccc1O` gave HP1b chromo inh 82%, GLS inhibitor 9%, JMJD2A Tudor 46%, G9a inh 78% and BAZ2B block -16%.
For CC(=O)c1ccc(-n2c(CCC(=O)O)ccc2-c2ccc(Br)cc2)cc1 the results were HP1b chromo inh -8%, GLS inhibitor 12%, JMJD2A Tudor inconclusive, G9a inh 40µM* and BAZ2B block inconclusive.
`O=C1CC(c2ccco2)CC(O)=C1C=Nc1cc(Cl)cc(Cl)c1` (stereo unspecified) gave HP1b chromo inh -19%, GLS inhibitor 12%, JMJD2A Tudor inconclusive, G9a inh 10µM* and BAZ2B block inconclusive.
Screening COc1ccc(CN2CCN(c3ccc(F)cc3)CC2)c(OC)c1OC returned HP1b chromo inh 1%, GLS inhibitor 20%, JMJD2A Tudor -31%, G9a inh -3%[59 µM] and BAZ2B block -34%.
`Cc1ccc(C)c(NC(=O)NNC(=O)c2cc3occc3[nH]2)c1` gave HP1b chromo inh 27%, GLS inhibitor 7%, JMJD2A Tudor -7%, G9a inh 11%[59 µM] and BAZ2B block inconclusive.
CCOC(=O)c1cncc(C#CCO)c1 was read as HP1b chromo inh 17%, GLS inhibitor 5%, JMJD2A Tudor 2%, G9a inh inconclusive and BAZ2B block -10%.
Oc1ccc(N=Nc2ccccc2)cc1 was read as HP1b chromo inh -10%, GLS inhibitor -7%, JMJD2A Tudor inconclusive, G9a inh 50µM* and BAZ2B block inconclusive.
`CC(=O)Nc1ccc(N2CCN(C(=O)c3cccs3)CC2)cc1` gave HP1b chromo inh 26%, GLS inhibitor 74%, JMJD2A Tudor -7%, G9a inh 8% and BAZ2B block 9%.
Cc1ccc2c(c1)NC(=O)C(CC(=O)NCCCN1CCCCC1C)O2 (stereo unspecified) was read as HP1b chromo inh 36%, GLS inhibitor 7%, JMJD2A Tudor -24%, G9a inh inconclusive and BAZ2B block -5%.
For CSc1ccccc1NC(=O)C1=CC(c2cccs2)=NS(=O)(=O)N1C the results were HP1b chromo inh -4%, GLS inhibitor 4%, JMJD2A Tudor inconclusive, G9a inh 35µM* and BAZ2B block -37%.
For CC(=O)c1ccc(N2CCN(c3ccc(S(=O)(=O)NCCCN(C)C)cc3[N+](=O)[O-])CC2)cc1 the results were HP1b chromo inh -6%, GLS inhibitor 2%, JMJD2A Tudor inconclusive and G9a inh inconclusive.
`O=C(OCC#CCSc1nnc(-c2cccc3ccccc23)o1)C1CCC1` gave JMJD2A Tudor 101%.
For COc1cccc(-n2c(C)c3c(OC)cccc(=O)c3c2C)c1 the results were HP1b chromo inh -19%, GLS inhibitor 0%, JMJD2A Tudor inconclusive, G9a inh inconclusive and BAZ2B block 56µM*.

High-throughput results: PubChem, National Center for Advancing Translational Sciences (NCATS)
